# Compound activity as filed in PubChem.
# Tau fil binding: tau filament binding; recombinant tau filaments, thioflavin S fluorescence, 15 h; filaments grown with octadecylsulfate alongside compound; hit rate 2% among 71,000; Potency, µM (doses to about 57.1 µM);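 note: actives lower thioflavin S fluorescence by blocking filaments or displacing dye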
#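 Recombinant tau protein (human, 1 uM final) plus 30 uM ODS in HEPES pH 7.4 with NaCl, DTT and thioflavine S. Compound present from the start; fluorescence at 510 nm after 15 h, 37 C.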
# USP2a inhib: USP2a (human) protease inhibition; O75604; USP2a enzymatic assay, qHTS inhibition; Potency, µM (highest dose often 38.3 µM), usual class: inhibitors; hit rate 0.1% among 60,000; note: nearly all actives have a fitted effect of over 60% in size
#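 20 nM USP2 core + cpd, 30 min RT; add 20 nM Ub-PLA2/20 uM NBD C6-HPC; read Ex460/Em535 at 0 h and 2.5 h. Normalized to NEM; qHTS curve fit/classification.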
# GBA activity: human lysosomal glucosylceramidase modulation; P04062; purified enzyme, resorufin glucoside fluorescence (screen aimed at inhibitors), 20 min; Potency, µM; hit rate 1.1% among 48,000; AID 360; in the data active = potency below about 15 µM; inconclusive = mostly about 16 µM to 33 µM;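 note: the screen sought inhibitors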
#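 Normal human glucocerebrosidase (0.2 nM final) was assayed with resorufin β-D-glucopyranoside (30 uM final) in 50mM citric acid/KH2PO4, 10mM sodium taurocholate, 0.01% tween-20, pH 5.9. Compounds were titrated; fluorescence (Ex 548, Em 600) read after 20 min at RT.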
# ALOX15 inhib: blocks human 15-lipoxygenase activity | purified 15hLO-1, xylenol orange hydroperoxide absorbance | Potency, µM (doses to about 57.1 µM), hits mostly inhibitors | hit rate 1.4% among 74,000; note: nearly all actives have a fitted effect of over 55% in size
# Target sequence (P16050 whole entry, looked up): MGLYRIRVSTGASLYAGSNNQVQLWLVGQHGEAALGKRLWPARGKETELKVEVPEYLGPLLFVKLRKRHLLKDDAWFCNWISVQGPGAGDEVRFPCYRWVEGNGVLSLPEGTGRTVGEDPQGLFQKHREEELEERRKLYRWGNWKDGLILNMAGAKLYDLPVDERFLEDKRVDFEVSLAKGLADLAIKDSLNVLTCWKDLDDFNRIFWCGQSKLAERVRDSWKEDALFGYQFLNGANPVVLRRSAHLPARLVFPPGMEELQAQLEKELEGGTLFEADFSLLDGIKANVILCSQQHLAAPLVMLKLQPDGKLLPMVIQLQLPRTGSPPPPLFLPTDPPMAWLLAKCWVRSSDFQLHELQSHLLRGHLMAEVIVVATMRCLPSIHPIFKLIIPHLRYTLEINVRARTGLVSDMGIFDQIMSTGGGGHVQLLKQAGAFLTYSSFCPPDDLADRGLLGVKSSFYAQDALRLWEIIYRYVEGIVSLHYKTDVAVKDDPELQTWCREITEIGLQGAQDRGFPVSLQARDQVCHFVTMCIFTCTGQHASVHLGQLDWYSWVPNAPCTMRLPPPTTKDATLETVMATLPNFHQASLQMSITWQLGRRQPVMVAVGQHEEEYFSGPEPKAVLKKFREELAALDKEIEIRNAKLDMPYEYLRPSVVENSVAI
#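 40 nM 15hLO-1 + cpd, 15 min RT; start w/ 50 uM AA (final), 6 min RT; stop/detect w/ 200 uM XO + 300 uM Fe(II) in 50 mM H2SO4, 30 min; A573/A405. Buffer 25 mM Hepes pH 7.5, 0.01% Triton X-100. No-enzyme wells as negative control.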
# Hsp90 Hop PPI: changes Hsp90-Hop TPR2A binding signal, up or down; AlphaScreen TPR2A-His6 binding biotin-Hsp90 C-terminal peptide; Potency, µM (titrated, usually from 57 µM); hit rate 0.44% among 71,000; AID 595; active = well fitted curve in either direction with a large enough effect; inconclusive = small, poorly fitted or top-dose-only effect, or another doubt
# PK Bst: pyruvate kinase (B. stearothermophilus) modulation | hit rate 1.2% among 51,000 | Potency, µM | purified pyruvate kinase, luminescence ATP production; ribose 5-phosphate activator present at AC10; in the data active = potency below about 11 µM; inconclusive = mostly about 12 µM to 25 µM;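 the screen sought inhibitors and activators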
# A number is an active result; - = inactive; ? = inconclusive; . = not tested or not shown; ! = not active in a repeat; [ ] = another dose, or the depositor's remark. Hits are enriched below; roughly 4.6% of the tested compounds scored in any of these assays. Unless noted, calls come from the whole dose curve; as a rule, active = well fitted curve in the direction sought with a large enough effect; inconclusive = small, poorly fitted or top-dose-only effect, or another doubt; inactive = no such curve, though single readings can be large; an effect the other way counts as inactive or inconclusive.
SMILES,Tau fil binding,USP2a inhib,GBA activity,ALOX15 inhib,Hsp90 Hop PPI,PK Bst
COc1cc(-c2ccc(N=C=O)c(OC)c2)ccc1N=C=O,15.8µM,.,.,-,-,.
CCOC(=O)N1CCC(n2c(SCC(=O)NCc3ccco3)nc3ccsc3c2=O)CC1,-,-,-,-,-,-
COc1ccc(OCc2ccc(C(=O)O)cc2)cc1,-,-,-,-,-,-
O=C1c2ccccc2N(Cc2ccc(Cl)cc2)C2=NCCN12,.,.,.,-,.,.
COc1ccc(N2CSC3=C(C#N)C(c4cc(OC)c(OC)cc4OC)CC(=O)N3C2)c(OC)c1 (stereo unspecified),?,.,.,?,-[2.3 µM],.
O=c1[nH]c2sc3c(c2c(=O)n1Cc1ccccc1)CCC3,.,.,.,.,.,-
N[C@@H](Cc1cc(-c2ccc(Cl)cc2Cl)cc(CP(=O)(O)O)c1O)C(=O)O,39.8µM,.,.,12.6µM,-,.
c1ccc2c(-c3ccncc3)c[nH]c2c1,-,-,-,-,-,-
CN(Cc1ccco1)c1nc(-c2ccccc2C(F)(F)F)nc2ccccc12,-,-,.,16µM,-,.
CC(C)N1CC=C2C(C#N)=C(N)C(C#N)(C#N)C(c3ccccc3)C2C1 (stereo unspecified),.,.,.,.,.,-
CCN(CC)c1nc2ccccc2nc1C(C#N)C(=O)NCCCOC (stereo unspecified),7.94µM,-,-,-,-,-
Cc1ccc(Cl)cc1N1CCN(C(c2cccnc2)c2nnnn2C2CCCCC2)CC1 (stereo unspecified),-,-,.,-,-,-
COc1cc(C(=O)Nc2ccc(N(C)C)cc2)cc(OC)c1OC,10µM,-,.,-,-,.
CCSc1nc2c(c(=O)n(C)c(=O)n2C)n1Cc1ccc(Cl)cc1,-,-,-,-,-,-
COc1cccc(Cn2c(=O)c(-c3cccs3)nc3cnc(Nc4cccc(OC)c4)nc32)c1,-,-,.,-,7.94µM,.
Ic1ccc2c(c1)N(c1ccccc1)c1cc(Nc3ccc4nc5ccc(I)cc5[n+](-c5ccccc5)c4c3)ccc1N2,4µM,.,.,-[11.4 µM],-[11 µM],.
COc1ccc2c(=O)c(-c3nc(C)cs3)coc2c1,.,.,.,.,.,4.15
Cc1ccc2nc(NC(=O)c3cccs3)sc2c1,-,-,-,-,-,4.2
Oc1ccc(Nc2nc(N3CCCC3)c3ccccc3n2)cc1,-,.,8.85,?,-,-
COc1cc(OC)c(C2CC(=O)N3CN(c4ccc(C)cc4)CSC3=C2C#N)cc1OC (stereo unspecified),-,-,-,?,-,-
CCOC(=O)C1=C(N)n2c(s/c(=C/c3ccco3)c2=O)=C(C(=O)OC)C1c1ccco1 (stereo unspecified),3.2µM,-,-,-,-,-
CCOC(=O)c1oc2ccccc2c1CSc1nnnn1-c1ccc(C)cc1,-,-,-,1µM,?,-
CNc1ccc(C(O)(C(F)(F)F)C(F)(F)F)cc1C(O)(C(F)(F)F)C(F)(F)F,-,-,13,?,-,-
O=C(CS(=O)(=O)c1ccccc1)Nc1nc(-c2ccccc2)cs1,-,-,-,?,-,-
Cc1ccsc1C1NC(=O)c2c(sc3c2CCCC3)N1 (stereo unspecified),.,.,.,.,.,-
SMILES,Tau fil binding,USP2a inhib,GBA activity,ALOX15 inhib,Hsp90 Hop PPI,PK Bst
C=C[C@](C)(O)CCC=C(C)C,.,-,.,?,.,.
Cn1c(=O)c2[nH]c([C@@H]3CC(=O)C[C@H](c4nc5c([nH]4)c(=O)n(C)c(=O)n5C)N3)nc2n(C)c1=O,-[11.4 µM],.,.,-[11.4 µM],-[11 µM],.
CCOC(=O)C1=C(C)NC(SCC(=O)OC)=C(C#N)C1c1ccc(C(=O)OC)cc1 (stereo unspecified),-,-,-,5.01µM,?,-
Cc1noc(/C=C/N(C)C)c1S(=O)(=O)N1CCCC(C(=O)NCc2ccc(Cl)cc2)C1 (stereo unspecified),-,-,14,-,-,-
CC1CCCC(C)N1S(=O)(=O)c1ccc(NC(=O)c2ccccc2C(=O)N2CCOCC2)cc1 (stereo unspecified),-,-,-,-,-,-
Brc1ccc(-c2nc(-c3ccccc3)no2)o1,-,-,?,-,-,-
CN(Cc1ccco1)c1nc(-c2ccccc2Cl)nc2ccccc12,-,-,.,-,-,.
N#CC(C(=O)NCc1ccccc1)c1nc2ccccc2nc1N1CCCC1 (stereo unspecified),-,-,-,-,-,-
O=C(NCCCO)c1ccc2[nH]c3ccccc3c2c1,-,.,-,-,-,-
O=C(NCCN1CCN(c2ccccc2F)CC1)C1CC(=O)N(C2CCCC2)C1 (stereo unspecified),-,-,-,-,-,-
O=C(Nc1ccccc1C(F)(F)F)C1CC(=O)N(c2ccccc2F)C1 (stereo unspecified),-,-,-,-,-,-
COc1ccc(NC(=O)C2CCCN(S(=O)(=O)c3cccc4nonc34)C2)c(OC)c1 (stereo unspecified),-,-,-,?,-,-
C[C@H]1[C@H](O)[C@@H](C)C=CC=CC=CC=CC=CC=CC=C[C@H](O[C@@H]2O[C@@H](C)[C@H](O)[C@@H](N)[C@@H]2O)C[C@@H]2O[C@](O)(C[C@@H](O)C[C@@H](O)[C@@H](O)CC[C@@H](O)C[C@@H](O)CC(=O)O[C@H]1C)C[C@H](O)[C@H]2C(=O)O,-[11.4 µM],.,.,2µM,-[11 µM],.
CCC(=O)/C=C/C1C(C)=CCCC1(C)C (stereo unspecified),-,.,.,25.1µM,-,.
Cn1cccc1C(=O)OCC(=O)Nc1cc(C(C)(C)C)nn1-c1ccccc1,-,-,-,-,?,-
COc1ccc(NC(=O)N2CC[C@@]3(CCCN(C(C)=O)C3)C2)cc1,-,10µM,.,-,-,.
CCOC(=O)c1c(C)[nH]c(C(=O)COC(=O)C2CC2C)c1C (stereo unspecified),-,-,7.76,-,-,-
CCOC(=O)C1=C(C)N=c2s/c(=C/c3ccco3)c(=O)n2C1c1cccc(OC)c1 (stereo unspecified),3.2µM,-,.,16µM,-,.
N[C@@H](Cc1c[nH]c2ccc(O)cc12)C(=O)O,-,-,.,?,-,.
O=C(OCC(=O)N1CCN(C(=O)c2ccco2)CC1)c1cn(-c2ccccc2)nc1-c1ccccc1,-,-,-,-,-,.
CCOc1cccc2cc(-c3cn4cc(C)ccc4n3)c(=O)oc12,-,-,-,-,-,1.23
C1=C(c2ccccc2)CCN(c2ncnc3nc[nH]c23)C1,-,.,.,25.1µM,-,.
Cc1ccc2c(c1)cc(C)c1nnc(SCC(=O)NCc3ccco3)n12,-,.,-,-,-,4.2
Oc1ccccc1NCC(O)Cn1ccc2ccccc21 (stereo unspecified),12.6µM,-,?,6.31µM,?,-
Cc1noc(C)c1-c1ccc2ncnc(Nc3ccccc3)c2c1,-,-,.,-,-,.
SMILES,Tau fil binding,USP2a inhib,GBA activity,ALOX15 inhib,Hsp90 Hop PPI,PK Bst
FC(F)C(F)(F)C1=CC(c2ccccc2)=NCCN1,12.6µM,-,.,-,-,.
COc1cc(C(=O)Nc2ccccn2)cc(OC)c1OC,.,.,.,.,.,-
CCCn1nc(NC(=O)c2cccs2)c2cc3cc(OC)ccc3nc21,-,-,-,?,?,-
Nc1ccc(-c2nc3ccc(-c4nc5ccc(N)cc5[nH]4)cc3[nH]2)cc1,.,25.1µM,.,-,.,.
CN(C)Cc1ccccc1-c1ccc2ncnc(NC3CCNCC3)c2c1,-,-,.,-,-,.
N#CC1=C(N)N=C(SCc2ccccc2)C(C(N)=O)C12CCCCC2 (stereo unspecified),6.31µM,-,-,-,-,-
O=C(Nc1nc(-c2ccncc2)cs1)c1ccco1,12.6µM,-,-,-,-,-
